Assay in all cases: DAPPL (digital affinity profiling via proximity ligation, sequencing); 10 mM Tris-HCl pH 7.5, 50 mM NaCl, 1 mM DTT, 4% glycerol, room temperature, 30 min; GST-TFs on glutathione beads, 16-mer random dsDNA library, 0.1% formaldehyde crosslink after washing; high values mean tight binding
The target in one experiment is T1, FLI1 (Homo sapiens, UniProt Q01543 1-452).
T1 sequence: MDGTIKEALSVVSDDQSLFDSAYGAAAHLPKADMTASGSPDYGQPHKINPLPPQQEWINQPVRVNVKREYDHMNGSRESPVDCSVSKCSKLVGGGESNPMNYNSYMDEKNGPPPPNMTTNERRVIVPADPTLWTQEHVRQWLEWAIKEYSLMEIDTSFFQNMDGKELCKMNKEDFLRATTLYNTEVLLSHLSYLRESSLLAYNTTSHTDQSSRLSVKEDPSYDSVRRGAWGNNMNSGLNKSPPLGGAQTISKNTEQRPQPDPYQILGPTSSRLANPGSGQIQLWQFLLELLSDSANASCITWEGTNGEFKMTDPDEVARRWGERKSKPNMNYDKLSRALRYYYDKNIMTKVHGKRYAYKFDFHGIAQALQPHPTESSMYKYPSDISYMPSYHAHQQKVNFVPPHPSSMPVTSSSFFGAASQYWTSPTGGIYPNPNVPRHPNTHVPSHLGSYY
The settings on record: protein: recombinant; tags: N-terminal GST; dsDNA, one strand shown. In short, it runs like this:
(§1)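 Pools of DNA-barcoded human transcription factors, expressed in yeast as GST fusions on glutathione beads and combined with a tag-only sample, were incubated with 200 nmole of a 16-mer random double-stranded DNA library. Incubation took 30 min at room temperature in Tris/NaCl/DTT/glycerol buffer and was followed by washing, 0.1% formaldehyde crosslinking, proximity ligation (BsaI/T4 ligase, 1 h, 37 °C), PCR amplification and sequencing on an Illumina NextSeq500. Binding signal is the ratio of a hexamer's read frequency for a factor to its frequency for the tag-only sample.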

The next experiment addresses T2, ELK1 (Homo sapiens, UniProt P19419 1-428).
T2 sequence: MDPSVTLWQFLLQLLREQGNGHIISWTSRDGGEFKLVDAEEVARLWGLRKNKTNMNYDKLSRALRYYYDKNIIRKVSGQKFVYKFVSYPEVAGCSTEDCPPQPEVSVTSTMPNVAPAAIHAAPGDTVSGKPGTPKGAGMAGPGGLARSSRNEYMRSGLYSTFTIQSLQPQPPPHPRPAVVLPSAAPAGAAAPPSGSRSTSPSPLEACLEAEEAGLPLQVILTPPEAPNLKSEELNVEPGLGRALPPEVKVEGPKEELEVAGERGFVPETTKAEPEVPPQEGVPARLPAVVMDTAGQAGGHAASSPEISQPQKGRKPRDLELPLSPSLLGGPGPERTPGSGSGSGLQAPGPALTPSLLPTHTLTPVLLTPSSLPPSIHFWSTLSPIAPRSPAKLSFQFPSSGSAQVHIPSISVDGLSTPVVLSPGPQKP
The settings on record: protein: recombinant; tags: N-terminal GST; dsDNA, one strand shown. The procedure, abridged:
as §1

For the next experiment, the target named is T3, GABPA (Homo sapiens, UniProt Q06546 1-454).
T3 sequence: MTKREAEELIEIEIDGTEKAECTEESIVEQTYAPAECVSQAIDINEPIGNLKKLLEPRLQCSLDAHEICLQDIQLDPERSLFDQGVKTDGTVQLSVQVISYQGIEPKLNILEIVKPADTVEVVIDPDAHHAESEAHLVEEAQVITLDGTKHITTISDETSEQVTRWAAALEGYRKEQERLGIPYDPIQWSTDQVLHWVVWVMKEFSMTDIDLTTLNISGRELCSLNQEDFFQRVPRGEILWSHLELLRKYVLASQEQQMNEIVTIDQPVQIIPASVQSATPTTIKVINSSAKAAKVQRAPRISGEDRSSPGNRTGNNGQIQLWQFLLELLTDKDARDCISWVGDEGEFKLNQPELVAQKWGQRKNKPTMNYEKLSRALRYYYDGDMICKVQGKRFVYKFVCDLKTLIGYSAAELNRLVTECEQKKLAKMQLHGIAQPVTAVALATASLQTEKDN
Conditions: protein: recombinant; tags: N-terminal GST; dsDNA, one strand shown. The procedure, abridged:
as §1

The target of a further experiment is T4, ERG (Homo sapiens, UniProt P11308 1-479).
T4 sequence: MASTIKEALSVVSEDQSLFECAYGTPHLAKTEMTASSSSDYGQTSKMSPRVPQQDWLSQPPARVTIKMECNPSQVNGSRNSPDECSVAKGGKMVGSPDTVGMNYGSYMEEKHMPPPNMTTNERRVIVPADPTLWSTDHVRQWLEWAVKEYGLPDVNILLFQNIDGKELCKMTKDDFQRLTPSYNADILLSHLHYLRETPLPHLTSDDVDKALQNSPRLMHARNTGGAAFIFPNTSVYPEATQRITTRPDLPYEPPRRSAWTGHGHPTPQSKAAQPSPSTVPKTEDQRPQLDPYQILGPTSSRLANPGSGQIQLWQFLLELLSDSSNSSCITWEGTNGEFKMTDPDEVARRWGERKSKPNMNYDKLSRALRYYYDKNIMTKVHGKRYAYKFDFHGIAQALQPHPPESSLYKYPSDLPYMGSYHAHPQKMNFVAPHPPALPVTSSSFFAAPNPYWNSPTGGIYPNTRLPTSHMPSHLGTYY
The settings on record: protein: recombinant; tags: N-terminal GST; dsDNA, one strand shown. The procedure, abridged:
as §1

The target of another experiment is ELF1 (Homo sapiens, UniProt P32519 1-619). Conditions: protein: recombinant; tags: N-terminal GST; dsDNA, one strand shown. In short, it runs like this: as §1
A further experiment addresses T5, EHF (Homo sapiens, UniProt Q9NZC4 1-300).
T5 sequence: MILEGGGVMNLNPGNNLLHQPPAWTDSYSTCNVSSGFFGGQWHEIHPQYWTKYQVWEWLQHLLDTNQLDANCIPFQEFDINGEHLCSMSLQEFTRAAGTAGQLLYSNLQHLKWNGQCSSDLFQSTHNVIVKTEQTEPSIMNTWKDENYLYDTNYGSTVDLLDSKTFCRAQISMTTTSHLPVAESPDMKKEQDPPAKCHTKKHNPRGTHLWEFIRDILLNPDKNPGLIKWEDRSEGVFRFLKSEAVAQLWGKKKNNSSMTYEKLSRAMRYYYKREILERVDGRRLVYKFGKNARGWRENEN
The settings on record: protein: recombinant; tags: N-terminal GST; dsDNA, one strand shown. In short, it runs like this: as §1

The next experiment deals with SPI1 (Homo sapiens, UniProt P17947 1-270). Conditions: protein: recombinant; tags: N-terminal GST; dsDNA, one strand shown. In short, it runs like this:
as §1

Another experiment has as its target SPIB (Homo sapiens, UniProt Q01892 1-262). The settings on record: protein: recombinant; tags: N-terminal GST; dsDNA, one strand shown. In short, it runs like this: as §1
For a further experiment, the target named is T6, ELK3 (Homo sapiens, UniProt P41970 1-407).
T6 sequence: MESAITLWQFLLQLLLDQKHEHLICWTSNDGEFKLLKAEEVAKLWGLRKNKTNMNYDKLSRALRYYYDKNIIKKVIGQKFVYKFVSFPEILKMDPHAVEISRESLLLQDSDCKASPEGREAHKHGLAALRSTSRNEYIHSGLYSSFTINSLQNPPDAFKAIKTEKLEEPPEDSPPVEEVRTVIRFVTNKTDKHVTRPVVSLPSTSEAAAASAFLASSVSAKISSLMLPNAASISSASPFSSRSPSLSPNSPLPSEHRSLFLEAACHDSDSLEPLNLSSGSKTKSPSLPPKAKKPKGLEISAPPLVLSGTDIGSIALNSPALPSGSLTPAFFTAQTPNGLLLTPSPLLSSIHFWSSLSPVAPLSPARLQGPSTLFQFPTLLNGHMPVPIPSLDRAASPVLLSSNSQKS
The settings on record: protein: recombinant; tags: N-terminal GST; dsDNA, one strand shown. In short, it runs like this:
as §1

In another experiment the target is ETV5 (Homo sapiens, UniProt P41161 1-510). The settings on record: protein: recombinant; tags: N-terminal GST; dsDNA, one strand shown. The procedure, abridged:
as §1

The target in a further experiment is HSF1 (Homo sapiens, UniProt Q00613 1-529). The settings on record: protein: recombinant; tags: N-terminal GST; chain copies: 3; dsDNA, one strand shown. The procedure, abridged:
as §1

A further experiment addresses T7, SPIC (Homo sapiens, UniProt Q8N5J4 1-248).
T7 sequence: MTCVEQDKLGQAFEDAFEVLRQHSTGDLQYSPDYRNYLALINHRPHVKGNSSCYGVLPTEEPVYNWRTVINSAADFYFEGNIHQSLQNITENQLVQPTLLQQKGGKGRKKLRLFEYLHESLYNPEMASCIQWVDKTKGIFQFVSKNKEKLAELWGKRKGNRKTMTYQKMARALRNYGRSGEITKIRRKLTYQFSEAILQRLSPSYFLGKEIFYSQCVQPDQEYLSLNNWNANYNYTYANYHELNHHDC
The settings on record: protein: recombinant; tags: N-terminal GST; dsDNA, one strand shown. In short, it runs like this:
as §1

The target in another experiment is ELF4 (Homo sapiens, UniProt Q99607 1-663). Conditions: protein: recombinant; tags: N-terminal GST; dsDNA, one strand shown. In short, it runs like this:
as §1

A further experiment deals with T8, ELK4 (Homo sapiens, UniProt P28324-2 1-405).
T8 sequence: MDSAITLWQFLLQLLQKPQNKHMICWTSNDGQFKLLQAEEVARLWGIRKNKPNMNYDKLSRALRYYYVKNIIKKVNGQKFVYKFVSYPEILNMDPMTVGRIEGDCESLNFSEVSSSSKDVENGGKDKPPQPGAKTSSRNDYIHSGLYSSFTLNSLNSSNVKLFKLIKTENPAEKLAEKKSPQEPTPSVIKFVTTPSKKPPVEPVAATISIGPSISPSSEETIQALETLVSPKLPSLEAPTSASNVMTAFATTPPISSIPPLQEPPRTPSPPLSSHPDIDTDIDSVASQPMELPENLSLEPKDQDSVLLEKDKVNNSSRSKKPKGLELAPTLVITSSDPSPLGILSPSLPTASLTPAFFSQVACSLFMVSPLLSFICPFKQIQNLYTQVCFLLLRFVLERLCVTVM
The settings on record: protein: recombinant; tags: N-terminal GST; dsDNA, one strand shown. The procedure, abridged:
as §1

The next experiment has as its target T9, ETV2 (Homo sapiens, UniProt O00321 1-342).
T9 sequence: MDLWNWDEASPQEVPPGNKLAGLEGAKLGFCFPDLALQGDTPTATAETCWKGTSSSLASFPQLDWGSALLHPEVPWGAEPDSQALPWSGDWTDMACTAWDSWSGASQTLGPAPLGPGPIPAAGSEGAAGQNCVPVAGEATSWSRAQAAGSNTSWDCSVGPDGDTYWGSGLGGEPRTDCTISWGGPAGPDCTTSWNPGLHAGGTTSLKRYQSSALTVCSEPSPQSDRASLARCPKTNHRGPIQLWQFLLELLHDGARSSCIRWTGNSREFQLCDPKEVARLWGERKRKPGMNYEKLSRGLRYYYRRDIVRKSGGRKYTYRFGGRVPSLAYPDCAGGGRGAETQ
The settings on record: protein: recombinant; tags: N-terminal GST; dsDNA, one strand shown. The procedure, abridged:
as §1

The next experiment has as its target T10, ELF3 (Homo sapiens, UniProt P78545 1-371).
T10 sequence: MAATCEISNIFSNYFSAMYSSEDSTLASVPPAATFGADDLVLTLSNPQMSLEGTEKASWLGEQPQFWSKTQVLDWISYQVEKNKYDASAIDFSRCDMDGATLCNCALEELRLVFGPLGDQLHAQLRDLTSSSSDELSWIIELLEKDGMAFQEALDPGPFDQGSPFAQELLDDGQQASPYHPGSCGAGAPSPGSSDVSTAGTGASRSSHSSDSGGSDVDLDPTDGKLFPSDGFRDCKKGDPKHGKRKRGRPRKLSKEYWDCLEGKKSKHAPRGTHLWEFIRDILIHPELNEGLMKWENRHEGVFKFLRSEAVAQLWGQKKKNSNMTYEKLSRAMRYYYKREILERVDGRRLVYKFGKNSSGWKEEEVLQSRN
Conditions: protein: recombinant; tags: N-terminal GST; dsDNA, one strand shown. The procedure, abridged: as §1

In another experiment the target is ETV1 (Homo sapiens, UniProt P50549 1-477). The settings on record: protein: recombinant; tags: N-terminal GST; dsDNA, one strand shown. The procedure, abridged: as §1
Sequence of ETV1 (P50549 whole entry): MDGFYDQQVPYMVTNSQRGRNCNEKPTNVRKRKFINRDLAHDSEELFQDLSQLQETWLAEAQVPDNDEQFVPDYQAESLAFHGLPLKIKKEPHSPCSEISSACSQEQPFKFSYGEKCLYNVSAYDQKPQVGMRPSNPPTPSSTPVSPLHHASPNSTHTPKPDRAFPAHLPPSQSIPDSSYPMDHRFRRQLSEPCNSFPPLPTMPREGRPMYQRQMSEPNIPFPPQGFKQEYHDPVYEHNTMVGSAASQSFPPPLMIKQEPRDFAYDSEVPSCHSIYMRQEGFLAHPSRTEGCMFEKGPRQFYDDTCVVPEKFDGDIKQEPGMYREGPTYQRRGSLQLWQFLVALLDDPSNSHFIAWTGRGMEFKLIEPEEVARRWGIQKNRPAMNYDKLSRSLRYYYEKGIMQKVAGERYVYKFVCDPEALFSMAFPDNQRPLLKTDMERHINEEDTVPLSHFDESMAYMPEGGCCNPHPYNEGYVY

Sequence of SPIB (Q01892 whole entry): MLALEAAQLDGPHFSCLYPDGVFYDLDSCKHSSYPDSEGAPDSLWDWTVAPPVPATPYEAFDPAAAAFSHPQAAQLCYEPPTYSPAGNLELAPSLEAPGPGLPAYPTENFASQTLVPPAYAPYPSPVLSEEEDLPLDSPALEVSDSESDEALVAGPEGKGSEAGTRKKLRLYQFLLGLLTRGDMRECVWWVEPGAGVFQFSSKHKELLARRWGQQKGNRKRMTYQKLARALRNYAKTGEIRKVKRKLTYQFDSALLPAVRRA
Sequence of HSF1 (Q00613 whole entry): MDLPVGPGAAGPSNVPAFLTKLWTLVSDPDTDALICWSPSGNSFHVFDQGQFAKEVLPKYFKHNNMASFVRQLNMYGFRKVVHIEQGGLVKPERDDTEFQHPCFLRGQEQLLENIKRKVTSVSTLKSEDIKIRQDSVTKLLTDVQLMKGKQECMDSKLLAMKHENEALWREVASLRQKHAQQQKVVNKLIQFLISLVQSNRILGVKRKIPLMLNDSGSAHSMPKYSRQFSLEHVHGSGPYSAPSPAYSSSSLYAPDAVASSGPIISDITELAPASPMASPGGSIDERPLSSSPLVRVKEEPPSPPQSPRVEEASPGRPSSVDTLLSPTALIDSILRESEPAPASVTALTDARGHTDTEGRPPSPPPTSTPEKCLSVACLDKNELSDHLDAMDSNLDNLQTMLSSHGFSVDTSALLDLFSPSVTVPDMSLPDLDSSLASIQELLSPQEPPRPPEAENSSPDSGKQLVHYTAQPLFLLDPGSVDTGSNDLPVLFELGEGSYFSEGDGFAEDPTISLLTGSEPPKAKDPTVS
Sequence of ELF4 (Q99607 whole entry): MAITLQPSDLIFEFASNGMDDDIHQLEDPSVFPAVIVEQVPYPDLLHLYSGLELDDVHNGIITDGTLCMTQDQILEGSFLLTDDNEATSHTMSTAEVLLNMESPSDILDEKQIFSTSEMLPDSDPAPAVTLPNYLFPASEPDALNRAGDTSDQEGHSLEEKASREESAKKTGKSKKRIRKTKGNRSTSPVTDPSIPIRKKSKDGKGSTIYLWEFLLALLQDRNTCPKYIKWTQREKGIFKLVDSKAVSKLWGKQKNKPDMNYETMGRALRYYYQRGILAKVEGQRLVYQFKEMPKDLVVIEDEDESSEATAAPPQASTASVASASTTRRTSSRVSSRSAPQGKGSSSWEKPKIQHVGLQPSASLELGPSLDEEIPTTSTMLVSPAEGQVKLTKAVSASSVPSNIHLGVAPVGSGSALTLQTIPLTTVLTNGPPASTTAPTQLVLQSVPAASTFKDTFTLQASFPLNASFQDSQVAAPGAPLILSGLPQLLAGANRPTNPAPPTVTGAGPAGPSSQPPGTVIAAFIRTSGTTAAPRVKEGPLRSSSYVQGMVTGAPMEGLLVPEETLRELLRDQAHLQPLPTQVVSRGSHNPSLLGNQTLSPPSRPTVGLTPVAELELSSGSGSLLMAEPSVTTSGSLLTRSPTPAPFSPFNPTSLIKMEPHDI
Sequence of ETV5 (P41161 whole entry): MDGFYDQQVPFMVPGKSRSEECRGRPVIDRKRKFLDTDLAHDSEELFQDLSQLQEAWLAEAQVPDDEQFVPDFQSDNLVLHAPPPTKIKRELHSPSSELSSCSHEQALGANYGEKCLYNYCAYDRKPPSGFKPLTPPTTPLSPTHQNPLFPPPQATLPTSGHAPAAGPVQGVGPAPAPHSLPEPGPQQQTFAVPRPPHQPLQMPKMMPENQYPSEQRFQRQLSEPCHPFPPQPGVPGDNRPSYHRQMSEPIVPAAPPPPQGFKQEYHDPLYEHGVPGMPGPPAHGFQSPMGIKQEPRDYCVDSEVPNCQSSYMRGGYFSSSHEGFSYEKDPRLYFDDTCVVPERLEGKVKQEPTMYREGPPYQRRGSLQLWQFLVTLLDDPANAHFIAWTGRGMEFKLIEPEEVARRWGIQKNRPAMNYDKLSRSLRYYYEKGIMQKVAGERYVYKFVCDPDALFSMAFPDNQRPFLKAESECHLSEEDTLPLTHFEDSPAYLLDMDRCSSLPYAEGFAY
Sequence of ELF1 (P32519 whole entry): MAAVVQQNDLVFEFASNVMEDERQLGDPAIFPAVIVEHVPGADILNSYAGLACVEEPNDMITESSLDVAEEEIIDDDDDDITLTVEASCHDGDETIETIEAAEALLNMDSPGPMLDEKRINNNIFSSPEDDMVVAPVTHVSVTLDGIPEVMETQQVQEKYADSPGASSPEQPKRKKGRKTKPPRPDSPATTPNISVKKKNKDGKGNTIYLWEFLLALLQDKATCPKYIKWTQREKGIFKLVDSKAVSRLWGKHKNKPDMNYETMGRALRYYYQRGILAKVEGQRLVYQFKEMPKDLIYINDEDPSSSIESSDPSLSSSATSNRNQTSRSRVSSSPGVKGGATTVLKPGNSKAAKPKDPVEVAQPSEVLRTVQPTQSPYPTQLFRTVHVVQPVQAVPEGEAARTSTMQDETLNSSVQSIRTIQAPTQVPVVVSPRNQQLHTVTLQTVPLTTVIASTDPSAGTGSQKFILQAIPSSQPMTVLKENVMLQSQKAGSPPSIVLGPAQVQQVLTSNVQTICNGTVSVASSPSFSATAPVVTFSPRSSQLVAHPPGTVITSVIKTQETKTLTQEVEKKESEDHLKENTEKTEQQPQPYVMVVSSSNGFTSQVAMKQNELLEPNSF

As for TGGTAG, the binding signal with FLI1 is 1.1 fold enrichment (6-mer frequency, TF over GST control); with ELK1, 1.02 fold enrichment (6-mer frequency, TF over GST control); in the experiment with GABPA, 1.08 fold enrichment (6-mer frequency, TF over GST control); with ERG, 1 fold enrichment (6-mer frequency, TF over GST control); in the experiment with ELF1, 1.05 fold enrichment (6-mer frequency, TF over GST control); in the experiment with EHF, 1.11 fold enrichment (6-mer frequency, TF over GST control). Moreover, the binding signal is 1.03 fold enrichment (6-mer frequency, TF over GST control) with SPI1; 1.15 fold enrichment (6-mer frequency, TF over GST control) with SPIB; 1.11 fold enrichment (6-mer frequency, TF over GST control) with ELK3; 1.07 fold enrichment (6-mer frequency, TF over GST control) with ETV5; 1.06 fold enrichment (6-mer frequency, TF over GST control) in the experiment with HSF1; 1.08 fold enrichment (6-mer frequency, TF over GST control) with SPIC. Besides, the binding signal with ELF4 is 1.11 fold enrichment (6-mer frequency, TF over GST control); in the experiment with ELK4 it was 1.37 fold enrichment (6-mer frequency, TF over GST control); in the experiment with ETV2, 1.04 fold enrichment (6-mer frequency, TF over GST control); in the experiment with ELF3, 1.13 fold enrichment (6-mer frequency, TF over GST control); with ETV1 it was 1.05 fold enrichment (6-mer frequency, TF over GST control).

Source of the values: PMC7862700, “An all-to-all approach to the identification of sequence-specific readers for epigenetic DNA modifications on cytosine”.
